Bioassay records (PubChem)
Cruzain noTriton – cruzain (T. cruzi) inhibition without detergent | actives 2.3% (n = 200,000) | AID 1476 | Potency, µM, usual class: inhibitors | purified cruzain, Z-FR-AMC fluorescence, no detergent | P25779; further: nearly all actives have a fitted effect of over 40% in size
Target sequence (P25779 123-467 limits assumed): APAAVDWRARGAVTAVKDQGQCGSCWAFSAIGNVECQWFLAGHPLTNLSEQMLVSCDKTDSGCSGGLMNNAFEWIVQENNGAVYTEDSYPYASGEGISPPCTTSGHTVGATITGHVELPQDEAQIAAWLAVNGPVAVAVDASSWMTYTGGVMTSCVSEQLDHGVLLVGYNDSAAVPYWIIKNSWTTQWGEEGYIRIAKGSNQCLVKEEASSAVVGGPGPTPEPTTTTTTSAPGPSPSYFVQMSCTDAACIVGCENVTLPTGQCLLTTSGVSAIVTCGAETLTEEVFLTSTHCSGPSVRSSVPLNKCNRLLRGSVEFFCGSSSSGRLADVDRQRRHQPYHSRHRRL
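Purified cruzain at 1.5 nM, pre-incubated 15 min with compound at room temperature in 100 mM sodium acetate pH 5.5, 5 mM DTT, 0.00005% Triton X-100. Reaction started with 2 uM Z-FR-AMC; AMC fluorescence increase over 60 s gives rate.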
FBPA Giardia inh – Giardia lamblia aldolase inhibition. A8B2U2. purified Giardia FBPA. Potency, µM (top dose mostly 59.6 µM), usual class: inhibitors. actives 0.71% (n = 290,000); further: nearly all actives have a fitted effect of over 55% in size
Target sequence (A8B2U2 whole entry, looked up): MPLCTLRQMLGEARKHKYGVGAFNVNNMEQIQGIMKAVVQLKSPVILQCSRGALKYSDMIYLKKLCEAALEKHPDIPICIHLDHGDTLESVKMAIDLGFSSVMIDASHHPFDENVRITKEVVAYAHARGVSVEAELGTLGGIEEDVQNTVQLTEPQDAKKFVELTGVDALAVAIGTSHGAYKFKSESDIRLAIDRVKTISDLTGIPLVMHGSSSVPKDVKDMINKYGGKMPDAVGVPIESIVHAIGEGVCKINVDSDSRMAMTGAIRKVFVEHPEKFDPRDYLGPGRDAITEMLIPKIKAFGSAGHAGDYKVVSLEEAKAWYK
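Giardia FBPA (40 nM reagent) was preincubated 10 min at RT with compound (up to 57.5 uM final), then substrate plus GAPDH/TPI/NAD/arsenate coupling system with diaphorase/resazurin was added; resorufin fluorescence (525/598 nm) was read after 20 min.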
Cruzain Triton – inhibitors of Trypanosoma cruzi cruzain with detergent; actives 0.43% (n = 200,000); P25779; Potency, µM, usual class: inhibitors; purified cruzain, Z-FR-AMC fluorescence, 0.01% Triton; further: nearly all actives have a fitted effect of over 40% in size
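Compounds were screened in titration against cruzain (1.5 nM) with 0.01% Triton X-100 to counter colloidal aggregation. Activity was the AMC fluorescence increase over 60 s after adding 2 uM Z-FR-AMC at pH 5.5.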
Each line names hits and unclear results; the compound was inactive in the other large screens. Many of the other results were omitted from the sample, so hits are more common in it than they were. The call rests on the fitted dose curve; in most records, active means well fitted curve in the direction sought with a large enough effect; inconclusive means small, poorly fitted or top-dose-only effect, or another doubt; inactive means no such curve, though single readings can be large; an effect the other way counts as inactive or inconclusive.

COc1cc(OC)c(-c2c3cc(O)c(=O)cc-3oc3cc(O)c(O)cc23)cc1OC	FBPA Giardia inh inconclusive
Cc1cc(C)n2nc(-c3ccc(Br)cc3)cc2n1	none (no result: Cruzain noTriton, Cruzain Triton)
COc1cccc(C(=O)Nc2ccc(-c3nc4ccccc4s3)cc2Cl)c1	Cruzain noTriton inconclusive (no result: FBPA Giardia inh)
CC1(C)CCC(C)(C)c2cc(C(=O)Nc3ccc(C(=O)O)cc3)ccc21	none
O=C1c2cccc([N+](=O)[O-])c2C(=O)N1c1ncn[nH]1	none (no result: FBPA Giardia inh)
Cc1cccn2c(=O)c3cc(C(=O)NCC4CCCO4)c(=N)n(CCN4CCOCC4)c3nc12 (stereo not given)	none
O=c1cc(-c2ccc(O)cc2)oc2cc(OC3OC(CO)C(O)C(O)C3O)c(C3OC(CO)C(O)C(O)C3O)c(O)c12 (stereo not given)	none (no result: Cruzain noTriton, Cruzain Triton)
COC(=O)Cn1c(=NC(=O)c2sc3ccccc3c2Cl)sc2cc(S(N)(=O)=O)ccc21	none
Cc1ccc(-c2cc3nc(-c4ccccc4)cc(N)n3n2)cc1	Cruzain noTriton 25µM
CC1=Nc2cc(C(=O)NC3CCCCC3)ccc2Sc2ccc(Cl)cc21	Cruzain noTriton 25.1µM (no result: FBPA Giardia inh)
Cc1ccc(CNc2ccc3cc(S(=O)(=O)N4CCCCC4)ccc3n2)cc1	none (no result: FBPA Giardia inh)
CCc1ccccc1NC(=O)CSc1ncc2c(n1)-c1ccccc1N(Cc1ccc(C)cc1)S2(=O)=O	none (no result: FBPA Giardia inh)
Cc1cccc(C(=O)NCCc2nc3ccccc3n2CCC(C)C)c1	Cruzain Triton 13µM (no result: FBPA Giardia inh)
C=C(C)CN(CC#N)CC(=C)C	none (no result: FBPA Giardia inh)
O=C(CSc1ccc(Cl)cc1)Nc1ccc(-c2nc3ccccc3[nH]2)cc1	Cruzain noTriton 20µM, Cruzain Triton inconclusive
COc1ccc(-c2onc(C)c2C)cc1S(=O)(=O)NCc1ccc(C)o1	none (no result: FBPA Giardia inh)
Cn1c(-c2ccc(F)cc2)cnc1SCC(=O)Nc1ccccc1	none (no result: Cruzain noTriton, Cruzain Triton)
CCC(=O)N1c2ccccc2CC1C(=O)NCCN1CCN(c2cc(Cl)ccc2C)CC1 (stereo not given)	none (no result: FBPA Giardia inh)
Cc1ccc(CNc2nc(N)c([N+](=O)[O-])c(NCc3ccccc3)n2)cc1	Cruzain noTriton inconclusive
COc1ccc(OC)c(NC(=O)Nc2cccc(OCc3cc(=O)n4cc(C)ccc4n3)c2)c1	none (no result: FBPA Giardia inh)
CSCC[C@H](NC(=O)[C@@H]1CCCN1C(=O)[C@H](CCCN=C(N)N)NC(=O)[C@H](CC(C)C)NC(=O)[C@@H]1CCCN1C(=O)[C@@H](NC(=O)[C@@H](N)CCC(N)=O)C(C)C)C(=O)N[C@H](C(=O)N[C@@H](Cc1ccc(O)cc1)C(=O)N[C@@H](CCCCN)C(=O)O)[C@@H](C)O	none (no result: Cruzain noTriton, Cruzain Triton)
FC(F)(F)c1ccc(C2[C@H]3CN(Cc4ccc(-c5ccccc5)cc4)[C@H](c4ccccc4)C34CC2(c2cccnc2)C4)cc1 (stereo not given in full)	none
COc1ccc(-n2c(C)cc(-c3csc(N)n3)c2C)cc1	Cruzain noTriton 20µM
CC(C)CC(=O)Nc1ccc(C(=O)NNC(=O)C(c2ccccc2)c2ccccc2)cc1	Cruzain noTriton 25.1µM
Cc1sc2ncnc(SCC(=O)N3c4ccccc4Sc4ccc(Cl)cc43)c2c1C	Cruzain noTriton 7.94µM
CNC(=O)c1cc2c(=O)n3cccc(C)c3nc2n(C(C)C)c1=N	Cruzain noTriton inconclusive, Cruzain Triton 25µM
COc1ccc(N2CCN(C(=O)CSc3nc4ccccc4c(=O)[nH]3)CC2)cc1	none (no result: Cruzain noTriton, Cruzain Triton)
Cc1ncn(-c2ccccc2O)c1C	none (no result: FBPA Giardia inh)
NNc1nncc2ccccc12	FBPA Giardia inh 5µM
COc1cccc2sc(NC(=O)c3ccc(S(=O)(=O)N4CCC(C)CC4)cc3)nc12	Cruzain noTriton inconclusive (no result: FBPA Giardia inh)
COCCCn1c(=N)c(C(=O)NCC2CCCO2)cc2c(=O)n3ccccc3nc21 (stereo not given)	Cruzain noTriton inconclusive, Cruzain Triton 28µM
CC(=O)N1CCN(c2nc(-c3ccco3)c3c(c2C#N)CC(C)(C)SC3)CC1	Cruzain noTriton inconclusive
CC(C)NC(=O)C1CCN(C(=O)N2CC(C)Oc3ccccc32)CC1 (stereo not given)	none (no result: FBPA Giardia inh)
COc1cc(NC(=O)CCc2c(C)nc3c(-c4ccc(F)cc4)c(C)nn3c2C)cc(OC)c1OC	none (no result: FBPA Giardia inh)
O=C(Cc1sc(-c2ccccc2Cl)nc1-c1ccccc1)Nc1ccccc1	Cruzain noTriton 13µM
Cc1ccc(-n2ncc3c(=O)[nH]c(SCC(=O)N4CCN(c5ccccc5)CC4)nc32)cc1	Cruzain noTriton 25µM
CN=C(N)/N=C(\N)Nc1cc2ccccc2c2ccccc12	none (no result: FBPA Giardia inh)
O=C(O)CCc1c(C(=O)O)[nH]c2cc(Cl)cc(Cl)c12	none (no result: Cruzain noTriton, Cruzain Triton)
CN(C)c1ccc(C(CNS(=O)(=O)c2ccc(F)cc2)c2c[nH]c3ccccc23)cc1 (stereo not given)	Cruzain noTriton 32µM
O=C(COc1ccc(/C=N/NC(=O)c2ccccc2)cc1)Nc1ccc([N+](=O)[O-])cc1	Cruzain noTriton 13µM
O=C1C[C@H]2OCC=C3CN4CC[C@@]5(C(=O)O)[C@H](N1)C2[C@H]3C[C@H]45 (stereo not given in full)	none (no result: FBPA Giardia inh)
Cc1ccc2nc(NC(=O)C3CCN(S(=O)(=O)c4cccc5nsnc45)CC3)sc2c1	Cruzain noTriton inconclusive
O=C(/C=C/c1ccc2c(c1)OCO2)Nc1nc(-c2ccc(F)cc2F)cs1	Cruzain noTriton 7.9µM
COc1ccc(NC(=O)CSc2c3c(nc4ccc(Cl)cc24)CCCC3)cc1Cl	none (no result: FBPA Giardia inh)
O=C(O)CSCc1cccc2ccccc12	none (no result: FBPA Giardia inh)
O=c1[nH]c(SCc2ccccc2Cl)nc2c1cnn2-c1ccccc1	Cruzain noTriton 16µM
COc1ccc(CNc2nc(-c3ccccc3OC)nc3ccccc23)c(OC)c1	none
COc1ccc(NC(=O)/C=C/c2cc(Br)ccc2OC)cc1	none
O[C@@H](c1cc(-c2ccc(Cl)cc2)nc2ccccc12)C1CCCCN1 (stereo not given in full)	none (no result: FBPA Giardia inh)
CCOC(=O)/C=C(\C)Sc1cc(O)c2ccccc2c1O	FBPA Giardia inh 7.1µM (no result: Cruzain noTriton, Cruzain Triton)
CCOc1ccc(OCC(=O)NCCc2nc3ccccc3[nH]2)cc1	Cruzain noTriton 0.79µM, Cruzain Triton 5µM
CCc1nnc(NS(=O)(=O)c2ccc(NC(=S)NC(=O)/C=C/c3ccc(C(C)C)cc3)cc2)s1	Cruzain noTriton inconclusive, Cruzain Triton 14µM
CN(C)c1ccc(NC(=O)CCSc2nc(-c3ccco3)cc(C(F)(F)F)n2)cc1	none (no result: FBPA Giardia inh)
CCCS(=O)(=O)Nc1cc2c(cc1NCc1ccccc1)n(C)c(=O)n2C	none (no result: FBPA Giardia inh)
O=C(CN1C(=O)C2CCCN2c2ncc(Cl)cc21)NCc1ccc2c(c1)OCO2 (stereo not given)	Cruzain noTriton 25µM
O=C(CSc1ccccc1)Nc1nc2ccccc2[nH]1	none
O=C(CSc1nnc(SCc2cccc3ccccc23)s1)Nc1ccc(C(=O)O)cc1	none (no result: Cruzain noTriton, Cruzain Triton)
O=C1OCCN1C(=O)[C@H]1[C@H](c2ccc([N+](=O)[O-])cc2)C(c2ccc(F)cc2)=NN1c1ccccc1	Cruzain noTriton inconclusive
COc1cc(Sc2ccc(C)cc2)c(OC)cc1N	Cruzain noTriton 16µM, FBPA Giardia inh inconclusive
COc1ccc(-c2noc(-c3ccccc3OCC(=O)Nc3ccc(C(C)=O)cc3)n2)cc1	none (no result: FBPA Giardia inh)
COc1cc(/C=N/Nc2snc(SC)c2C#N)ccc1O	none
CN(Cc1ccccc1)S(=O)(=O)c1ccc(NC(=O)c2cc(=O)c3ccccc3o2)cc1	Cruzain noTriton inconclusive (no result: FBPA Giardia inh)
